Source: PubChem BioAssay AID1159580 (chemical genetic matrix, 2015)
The whole screen tested about 5,500 compounds, of which about 2,000 (36%) were called active. Roughly 18% stayed inconclusive and do not appear here. Cut-off read from the data, not from the text of the source: active = normalized growth mostly below about 0.91 (no sharp cut-off); inconclusive = no clear call, values can overlap the other calls; inactive = mostly above about 0.92. Some of the results follow.

Assay: chemical genetic growth profiling, strain panel (AID 1159580);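 note: tested at 20 µM; growth read once vehicle control cultures reached saturation at 30 °C; 1 = growth at the plate median or of vehicle wells; lower values mean less growth of the strain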
Details: S. cerevisiae deletion strains, growth OD

Measured: normalized growth

CO[C@H]1[C@H](O)[C@H](O[C@H]2CC[C@]3(C)C4CC[C@]5(C)C(C6=CC(=O)OC6)CC[C@]5(O)C4CC[C@@H]3C2)O[C@@H](C)[C@@H]1O (some centres undefined)
inactive: locus YAL013W, strain DEP1, hits give low values 1.01 | locus YAL021C, strain ccr4, hits give low values 1 | locus YAL026C, strain drs2, hits give low values 1.01 | locus YAL030W, strain snc1, hits give low values 1 | locus YBL061C, strain skt5, hits give low values 0.993 | locus YBR009C, strain hhf1, hits give low values 1.01 | locus YBR021W, strain FUR4, hits give low values 1.02 | locus YBR023C, strain chs3, hits give low values 0.999 | locus YBR171W, strain sec66, hits give low values 0.984 | locus YBR229C, strain ROT2, hits give low values 1.01 | locus YBR231C, strain swc5, hits give low values 1.03 | locus YBR279W, strain paf1, hits give low values 1.01 | locus YCL011C, strain gbp2, hits give low values 0.992 | locus YCL016C, strain dcc1, hits give low values 1 | locus YCL029C, strain bik1, hits give low values 1.01 | locus YCL061C, strain MRC1, hits give low values 0.996 | locus YCL069W, strain vba3, hits give low values 1 | locus YCR088W, strain abp1, hits give low values 1 | locus YDL005C, strain med2, hits give low values 0.994 | locus YDL035C, strain GPR1, hits give low values 1.02 | locus YDL040C, strain nat1, hits give low values 1.02 | locus YDL074C, strain BRE1, hits give low values 1.02 | locus YDL101C, strain DUN1, hits give low values 1.02 | locus YDL134C, strain PPH21, hits give low values 1 | locus YDL185W, strain tfp1, hits give low values 1 | locus YDL192W, strain arf1, hits give low values 1.01 | locus YDR001C, strain nth1, hits give low values 0.994 | locus YDR069C, strain doa4, hits give low values 0.997 | locus YDR101C, strain arx1, hits give low values 0.993 | locus YDR137W, strain rgp1, hits give low values 1 | locus YDR150W, strain NUM1, hits give low values 1.01 | locus YDR159W, strain sac3, hits give low values 0.997 | locus YDR162C, strain NBP2, hits give low values 1.02 | locus YDR195W, strain ref2 0.989 | locus YDR297W, strain sur2, hits give low values 1.01 | locus YDR318W, strain mcm21, hits give low values 1.01 | locus YDR334W, strain swr1, hits give low values 1.03 | locus YDR335W, strain msn5, hits give low values 1.01 | locus YDR388W, hits give low values 1.01 | locus YDR392W, strain spt3, hits give low values 0.991 | locus YDR502C, strain sam2, hits give low values 1 | locus YEL003W, strain gim4, hits give low values 1.02 | locus YEL037C, strain rad23, hits give low values 1.01 | locus YEL061C, strain CIN8 (second series), hits give low values 0.987 | locus YEL061C, strain CIN8, hits give low values 1.01 | locus YER015W, strain faa2, hits give low values 1 | locus YER016W, strain bim1, hits give low values 1 | locus YER110C, hits give low values 1.02 | locus YER111C, strain swi4, hits give low values 1.01 | locus YER155C, strain BEM2 (second series), hits give low values 1.03 | locus YER155C, strain BEM2, hits give low values 1.02 | locus YER167W, strain BCK2, hits give low values 1.02 | locus YFR010W, strain ubp6, hits give low values 1.01 | locus YGL078C, strain dbp3, hits give low values 1 | locus YGL086W, strain mad1, hits give low values 1.01 | locus YGL167C, strain pmr1, hits give low values 1 | locus YGL173C, strain kem1, hits give low values 0.996 | locus YGL227W, strain vid30, hits give low values 0.997 | locus YGL240W, strain doc1, hits give low values 1.02 | locus YGL248W, strain PDE1, hits give low values 1.01 | locus YGL253W, strain hxk2, hits give low values 0.996 | locus YGR078C, strain PAC10, hits give low values 1.01 | locus YGR135W, strain pre9, hits give low values 1.02 | locus YGR229C, strain SMI1, hits give low values 1.03 | locus YGR252W, strain gcn5, hits give low values 0.964 | locus YHR013C, strain ard1, hits give low values 0.98 | locus YHR027C, strain rpn1, hits give low values 0.979 | locus YHR030C, strain SLT2, hits give low values 1.01 | locus YHR079C, strain IRE1 (second series), hits give low values 1.01 | locus YHR094C, strain hxt1, hits give low values 1.01 | locus YHR129C, strain ARP1, hits give low values 1.01 | locus YHR142W, strain chs7, hits give low values 1.02 | locus YHR200W, strain rpn10, hits give low values 1.01 | locus YIL066C, strain RNR3, hits give low values 1.01 | locus YIL073C, strain SPO22, hits give low values 1.02 | locus YIL125W, strain kgd1, hits give low values 0.997 | locus YIR030C, strain dcg1, hits give low values 0.998 | locus YJL092W, strain hpr5, hits give low values 1 | locus YJL095W, strain BCK1 (second series), hits give low values 0.981 | locus YJL095W, strain BCK1, hits give low values 1.04 | locus YJL115W, strain asf1, hits give low values 0.999 | locus YJL129C, strain trk1, hits give low values 0.974 | locus YJL134W, strain LCB3, hits give low values 1.01 | locus YJL154C, strain vps35, hits give low values 1.01 | locus YJL164C, strain tpk1, hits give low values 0.998 | locus YJL166W, strain qcr8, hits give low values 1 | locus YJL168C, strain set2, hits give low values 1.01 | locus YJL187C, strain SWE1 (second series), hits give low values 1.02 | locus YJL187C, strain SWE1, hits give low values 0.998
